Source: PubChem BioAssay
TDP1 cell noCPT: qHTS for Inhibitors of human tyrosyl-DNA phosphodiesterase 1 (TDP1): qHTS in cells in absence of CPT. DT40 Tdp1-/- hTDP1 cells, no CPT, ATP luminescence, 48 h. Potency, µM (titrated, usually from 46.2 µM), most hits filed as inhibitors. actives 15% (n = 420,000). AID 686978, 2013; also: nearly all actives have a fitted effect of over 55% in size
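A cellular qHTS used chicken DT40 cells lacking endogenous Tdp1 but carrying stably transfected human TDP1. Compounds were applied without camptothecin, and cell growth kinetics were judged by ATP-dependent luminescence after ≥48 hr.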
RORg inh: blocks mouse ROR gamma transcriptional activity; P51450; Drosophila S2 Gal4-RORgamma UAS-luciferase reporter, 20 h; Potency, µM (titrated, usually from 53.6 µM), most hits filed as inhibitors; actives 5.4% (n = 310,000); AID 2551; also: nearly all actives have a fitted effect of over 60% in size
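Stable Schneider cell line, Gal4 DNA-binding domain fused to ROR gamma, UAS-luciferase. Cmpd 1 hr RT → CuSO4 700 uM final → 20 hr RT → luciferase reagent 10 min → luminescence.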
DT40 TDP1 CPT: growth inhibition of DT40 Tdp1-/-;hTDP1 cells with camptothecin (screen for TDP1 inhibitors) | chicken DT40 Tdp1-/-;hTDP1 cells + 20 nM CPT, ATP luminescence, 48 h | Potency, µM (top dose mostly 46.2 µM), actives largely listed as inhibitors | actives 12% (n = 420,000) | AID 686979; also: nearly all actives have a fitted effect of over 55% in size
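Chicken DT40 Tdp1-/- cells complemented with human TDP1, 400 cells/well, exposed to compounds plus 20 nM camptothecin for at least 48 h at 37 C; viability read as ATP content by CellTiter-Glo luminescence.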
Gal4-VP16 FLuc: Gal4-VP16 reporter inhibition counter-screen | AID 2546 | Drosophila S2 Gal4-VP16 UAS-luciferase, luminescence, 20 h | Potency, µM (doses to about 53.6 µM), most hits filed as inhibitors | actives 3.5% (n = 310,000);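 also: Gal4-VP16 expression switched on by copper sulfate through the metallothionein promoter; nearly all actives have a fitted effect of over 50% in size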
TDP1 block: inhibitors of human tyrosyl-DNA phosphodiesterase TDP1; AID 485290; actives 0.28% (n = 350,000); recombinant TDP1, AlphaScreen DNA substrate cleavage; Potency, µM (highest dose often 130 µM), usual class: inhibitors; also: nearly all actives have a fitted effect of over 40% in size
Target sequence (Q9NUW8 whole entry, looked up): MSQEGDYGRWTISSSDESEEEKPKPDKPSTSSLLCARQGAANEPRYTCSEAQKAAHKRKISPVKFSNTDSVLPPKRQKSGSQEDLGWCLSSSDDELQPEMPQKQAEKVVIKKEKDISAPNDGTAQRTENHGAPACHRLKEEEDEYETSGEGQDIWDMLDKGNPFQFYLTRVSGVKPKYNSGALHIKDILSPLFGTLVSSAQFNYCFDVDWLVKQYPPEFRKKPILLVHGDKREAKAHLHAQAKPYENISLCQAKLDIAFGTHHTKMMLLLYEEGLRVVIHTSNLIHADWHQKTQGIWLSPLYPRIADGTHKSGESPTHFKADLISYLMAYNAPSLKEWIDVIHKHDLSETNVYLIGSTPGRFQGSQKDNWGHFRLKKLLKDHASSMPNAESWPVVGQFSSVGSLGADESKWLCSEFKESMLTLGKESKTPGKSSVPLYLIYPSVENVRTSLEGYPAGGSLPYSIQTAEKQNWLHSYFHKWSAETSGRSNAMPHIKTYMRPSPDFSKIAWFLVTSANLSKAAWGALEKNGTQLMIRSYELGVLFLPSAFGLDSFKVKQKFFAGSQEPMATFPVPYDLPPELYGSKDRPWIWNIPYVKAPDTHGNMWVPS
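Tdp1 1 nM final; 15 min RT w/ cpd; substrate 15 nM, 5 min; beads 10 ug/ml, 10 min; AlphaScreen read. Neg ctrl: no enzyme.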
Hits are given with their value; - = inactive; ? = inconclusive; . = no result given; ! = not confirmed by another sample; [ ] = dose if it differs, or a comment. An excerpt weighted towards active compounds, which were near 19% of everything screened. Calls follow the shape of the dose curve; as a rule, active = well fitted curve in the direction sought with a large enough effect; inconclusive = small, poorly fitted or top-dose-only effect, or another doubt; inactive = no such curve, though single readings can be large; an effect the other way counts as inactive or inconclusive.

SMILES	TDP1 cell noCPT	RORg inh	DT40 TDP1 CPT	Gal4-VP16 FLuc	TDP1 block
Cc1cc(OC(C)C(=O)N(Cc2ccco2)C2CCS(=O)(=O)C2)cc(C)c1Cl (stereo not given)	21µM	-	?	-	.
CC(=O)Nc1ccc(NC(=O)C2Cc3c(-c4cccc(C(C)=O)c4)ccnc3O2)cc1 (stereo not given)	-	.	-	.	.
Cc1cc(NC(=O)CSc2nc3c(c(=O)n2CCc2ccccc2)SC(C)C3)no1 (stereo not given)	?	-	?	-	-
COc1ccc(Oc2ncc3nc(CCc4ccccc4)c(=O)n(CCC#N)c3n2)cc1	23µM	-	?	-	.
CCCCOc1ccc(/C=N/NC(=O)c2csc(C)c2C)cc1	?	11.2µM	?	?	-
Cc1cccc(N(C)c2nc3ccc(C(=O)c4ccccc4)cc3n3c(C)nnc23)c1	20.6µM	.	?	.	-
Cc1cccc(C)c1OCC(O)CN1CCN(C(=O)c2ccccc2)CC1 (stereo not given)	-	.	?	.	.
COc1cccc(NC(=O)CCC2CCN(C(=O)c3sccc3C)CC2)c1	21µM	-	21µM	-	-
O=C(Nc1nccs1)c1ccc(-c2ccc(F)cc2)o1	?	?	-	?	-
Cc1csc(C)[n+]1CCC1CCCCC1	12.6µM	.	?	.	.
COc1ccccc1/C=N/NC(=O)c1cc2c(ccc3ccccc32)o1	?	-	16µM	-	-
COc1ccc(OC)c(Nc2nc3ccc(C)cc3n3cnnc23)c1	?	-	16µM	-	.
COc1cc(NC(=S)N2CCN(c3ccccn3)CC2)cc(OC)c1OC	-	-	-	-	-
CCOc1ncccc1C(=O)Nc1ccc(C)cn1	-	-	?	-	-
CC(C)NC(=O)c1ccc(CN2CCC(Cc3ccccc3)CC2)cc1	-	-	-	-	.
O=C(N/N=C/c1cccnc1)c1ccc([N+](=O)[O-])cc1	-	-	-	-	-
O=S(=O)(Nc1ccccc1C(F)(F)F)c1ccc(N2CCCCS2(=O)=O)cc1	-	.	-	.	-
COc1ccc(NC(=O)CSc2nc(=O)n(CCN(C)C)c3c2CCCC3)cc1OC	-	.	-	.	-
CCOC(=O)CNS(=O)(=O)c1cc(-c2nn(C)c(=O)c3ccccc23)ccc1C	?	?	?	-	50µM
CCOc1ccc(NC(=O)c2ccc(N)cc2)cc1	-	-	-	-	-
O=C1C(CN2CCCC2)CCCC1CN1CCCC1 (stereo not given)	0.52µM	.	0.52µM	.	.
COc1ccc(-c2cc(C(C)=O)c(C)n2CCC(=O)Nc2ccc(C(F)(F)F)cc2)cc1	13µM	.	12µM	.	-
CCN(CC)CCNC(=O)c1cc2c(s1)-c1ccccc1SC2	16µM	-	23µM	-	.
COc1cccc(CNC(=O)C2CCCN(S(=O)(=O)c3ccc4c(c3)C(C)(C)C(=O)N4C)C2)c1 (stereo not given)	?	-	15µM	-	.
CCN(CC(=O)Nc1ccc2c(c1)OCCO2)Cc1cc(=O)oc2c(C)c(C)ccc12	?	-	?	-	-
SMILES	TDP1 cell noCPT	RORg inh	DT40 TDP1 CPT	Gal4-VP16 FLuc	TDP1 block
O=C(CCc1nc(-c2ccc(Cl)cc2)no1)OCc1ccc(Br)cc1	-	.	-	.	.
CC(NC(=O)[C@H](C)NC(=O)C1CC(=O)N(c2ccc3c(c2)OCO3)C1)c1ccccc1 (stereo not given in full)	-	-	-	?	-
Cc1ccc(NC(=O)CN2C(=O)NC3(CCCC3)C2=O)cc1S(=O)(=O)N1CCCCC1	-	.	-	.	-
O=C(CSc1nc2ccccc2c(=O)n1-c1cccc(C(F)(F)F)c1)NC1CC1	?	-	18.4µM	-	-
Cc1ccc(NC(=O)c2sc3nc(-c4cc5ccccc5oc4=O)[nH]c(=O)c3c2C)c(C)c1	-	.	-	.	-
O=C1[C@@H]2Cc3c([nH]c4ccccc34)C(c3ccccc3)N2C(=O)CN1CCO (stereo not given in full)	-	-	-	-	.
NC(COCc1ccccc1)c1csc(Nc2ccc(C(=O)c3ccccc3)cc2)n1 (stereo not given)	?	.	15µM	.	.
CC1CCC/C(=N\NC(=O)Nc2ccccc2)C1 (stereo not given)	-	-	-	-	-
Oc1ccccc1/C=N/NC(=S)NC1CC2C=CC1C2 (stereo not given)	1.6µM	3.2µM	1.8µM	5µM	-
COc1ccc(C)cc1NC(=O)CSc1nc(=O)n(Cc2ccccn2)c2c1CCC2	21µM	.	?	.	-
Cc1oc(C(=O)O)cc1COc1cccc2ccccc12	-	-	-	-	.
COCCn1nnnc1C(c1ccccc1OC)N1CCN(c2ccccc2)CC1 (stereo not given)	?	-	?	-	-
CCCCN(C(=O)c1ccc2c(c1)OCCO2)c1c(N)n(CCCC)c(=O)[nH]c1=O	-	.	-	.	-
Cn1c(=S)c2[nH]c(SCCN3CCCC3)nc2n(C)c1=O	23µM	1µM	?	?	-
CCCCCCCOc1ccc(OC(=O)c2cccnc2)cc1	8.2µM	-	5.2µM	-	-
O=C(NCc1ccc2c(c1)CCN2C(=O)c1ccncc1)c1cccc(Cl)c1	?	.	21µM	.	-
Cc1nn(-c2ccccc2)c(C)c1/C=N/NC(=O)CSc1nnc(-c2ccccc2)n1-c1ccc(Cl)cc1	26µM	-	?	-	-
NNC(=O)c1[nH]c2ccccc2c1-c1ccccc1	15µM	-	?	-	.
CC(NC(=O)COc1ccccc1)C(=O)NCc1ccc(S(N)(=O)=O)cc1 (stereo not given)	-	.	-	.	-
Cn1c(O)c(/C=N/NC(=O)c2cc3ccccc3cc2O)c2ccccc21	14.6µM	7.94µM	16.4µM	?	-[0.0935 µM]
O=C(NC1CCCCC1)C(c1cccs1)N(CCCN1CCOCC1)C(=O)c1ccc(-c2ccccc2)[nH]1 (stereo not given)	14.6µM	-	?	?	-
O=C(Nc1ccccn1)c1ccc(Cl)c(S(=O)(=O)N2CCOCC2)c1	-	-	-	-	-
O=C(COc1ncnc2cc([N+](=O)[O-])ccc12)N(CCc1ccccc1)Cc1ccccc1	?	?	?	-	-
COc1ccc(NC(=O)c2cn(CC(C)C)c(=O)c3cc(OC)c(OC)cc23)cc1Cl	20.6µM	.	20.6µM	.	-
CC(=O)n1cc([C@H]2C=C(C(=O)Nc3ccccc3)O[C@@H](OCc3ccc(CO)cc3)C2)c2ccccc21	9.2µM	-	8.2µM	-	-
O=C(N/N=C/C1CC=CCC1)c1cc(Br)ccc1O (stereo not given)	-	?	-	?	-
CN1CCN(c2cccc3c2S(=O)(=O)N[C@H](Cc2ccccc2)CO3)CC1	-	.	-	.	.
O=C1Nc2ccc(Cl)cc2[C@@](C#CC2CC2)(C(F)(F)F)O1	17µM	-	?	?	-
